Measured values taken from PubChem BioAssay AID492989 (National Center for Advancing Translational Sciences (NCATS), 2010).
The source made the active and inactive calls.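 How the source made its calls: active means clear inhibition seen at one or more tested concentrations; inactive means basal response, no inhibition.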

Target: Tyrosyl-DNA phosphodiesterase 1 (Homo sapiens) (UniProt Q9NUW8)
Test: Gel-Based Assay for Inhibitors of Tyrosyl-DNA Phosphodiesterase (TDP1)
Conditions: recombinant TDP1, 32P-DNA substrate gel cleavage
Text: Assay Overview: Human tyrosyl-DNA phosphodiesterase I (Tdp1) is a rational anticancer target because this enzyme is involved in the repair of DNA lesions created by the trapping of human DNA topoisomerase I (Top1) following treatment by anticancer agents such as camptothecins. Recombinant Tdp1 was expressed and purified from E. coli in the laboratory (Anthony et al, Nucleic Acids Research, 2007, Vol. 35, 4474-4484). See below for assay protocol. NIH Molecular Libraries Probe Production Network [MLPCN] NIH Chemical Genomics Center [NCGC] Assay Provider: Yves Pommier and Christophe Marchand, National Cancer Institute
5'-32P-labeled DNA substrate (1 nmol/L; N14Y; 5'-GATCTAAAAGACTT-pY-3') was incubated with 0.2 nmol/L recombinant Tdp1 in the absence or presence of inhibitor for 15 min at room temperature in an assay buffer containing 1X PBS, pH 7.4, 80 mmol/L KCl and 0.01% Tween-20. Reactions were terminated by the addition of 1 volume of gel loading buffer [99.5% (v/v) formamide, 5 mmol/L EDTA, 0.01% (w/v) xylene cyanol, and 0.01% (w/v) bromophenol blue]. Samples were subjected to a 16% denaturing PAGE and gels were exposed after drying to a PhosphorImager screen (GE Healthcare). Gel images were scanned using a Typhoon 8600 (GE Healthcare) and densitometric analyses were performed using the ImageQuant software (GE Healthcare).

Tyrosyl-DNA phosphodiesterase 1 (Homo sapiens), sequence (Q9NUW8 whole entry, looked up): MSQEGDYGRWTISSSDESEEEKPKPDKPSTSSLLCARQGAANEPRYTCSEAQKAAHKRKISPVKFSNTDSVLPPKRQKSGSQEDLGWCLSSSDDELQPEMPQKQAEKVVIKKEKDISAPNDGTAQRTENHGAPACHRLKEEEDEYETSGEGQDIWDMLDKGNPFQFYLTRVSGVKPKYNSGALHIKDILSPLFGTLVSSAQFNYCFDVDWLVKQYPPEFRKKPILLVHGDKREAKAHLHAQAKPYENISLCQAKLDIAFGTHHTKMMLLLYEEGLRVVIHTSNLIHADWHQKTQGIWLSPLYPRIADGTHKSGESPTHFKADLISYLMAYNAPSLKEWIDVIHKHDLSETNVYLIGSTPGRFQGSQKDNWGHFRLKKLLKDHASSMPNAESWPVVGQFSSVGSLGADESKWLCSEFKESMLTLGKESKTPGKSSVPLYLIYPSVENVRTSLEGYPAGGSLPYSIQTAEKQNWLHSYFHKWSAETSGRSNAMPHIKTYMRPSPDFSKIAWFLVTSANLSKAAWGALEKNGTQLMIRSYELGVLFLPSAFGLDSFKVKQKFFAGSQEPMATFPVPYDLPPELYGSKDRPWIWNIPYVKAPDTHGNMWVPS

| SMILES | Potency | outcome |
| --- | --- | --- |
| O=c1c2ccc(Br)cc2nc2sc(Nc3ccc4c(c3)CCC4)nn12 | 1.1 µM (active) | – |
| Nc1ccc2c(=O)n3nc(Nc4ccc5c(c4)CCC5)sc3nc2c1 | – | inactive |
| O=c1c2ccc([N+](=O)[O-])cc2nc2sc(Nc3ccc4c(c3)CCC4)nn12 | 37 µM (active) | – |
| Cc1cccc(Nc2nn3c(=O)c4ccccc4nc3s2)c1 | 10 µM (active) | – |
| CC(C)N1Cc2ccc(Nc3nn4c(=O)c5ccccc5nc4s3)cc2C1 | 22 µM (active) | – |
| O=c1c2ccccc2nc2sc(Nc3cccc(C(F)(F)F)c3)nn12 | – | inactive |
| Cc1ccc(Nc2nn3c(=O)c4ccccc4nc3s2)cc1C | 10 µM (active) | – |
| CN1CCN(c2cccc(Nc3nn4c(=O)c5ccccc5nc4s3)c2)CC1 | – | inactive |
| O=c1c2ccccc2nc2sc(Nc3cccc(Cl)c3)nn12 | 7.4 µM (active) | – |
| COc1cccc(Nc2nn3c(=O)c4ccccc4nc3s2)c1 | 100 µM (active) | – |
| O=c1c2ccccc2nc2sc(Nc3ccc4c(c3)OCO4)nn12 | 12 µM (active) | – |
| COc1ccc2c(=O)n3nc(Nc4ccc5c(c4)CCC5)sc3nc2c1 | 11 µM (active) | – |
| CCc1cccc(Nc2nn3c(=O)c4ccccc4nc3s2)c1 | – | inactive |
| CN(c1ccc2c(c1)CCC2)c1nn2c(=O)c3ccccc3nc2s1 | – | inactive |
| O=c1c2ccccc2nc2sc(Nc3ccc(Br)cc3)nn12 | – | inactive |
| O=c1c2ccccc2nc2sc(Nc3ccc4c(c3)CCC4)nn12 | 2.5 µM (active) | – |
| O=c1c2ccccc2nc2sc(Nc3cccc(-c4ccncc4)c3)nn12 | 11 µM (active) | – |
| O=c1c2ccccc2nc2sc(Nc3ccc(F)cc3)nn12 | – | inactive |
| O=c1c2ccccc2nc2sc(Nc3ccc4c(c3)CNC4)nn12 | 100 µM (active) | – |
| O=c1c2ccccc2nc2sc(Nc3cccc(Br)c3)nn12 | – | inactive |
| O=c1c2ccc(C(F)(F)F)cc2nc2sc(Nc3ccc4c(c3)CCC4)nn12 | 12 µM (active) | – |
| O=c1c2ccccc2nc2sc(Nc3cccc4ccccc34)nn12 | 14 µM (active) | – |
| CC(C)(C)NS(=O)(=O)c1cccc(Nc2nn3c(=O)c4ccccc4nc3s2)c1 | 34 µM (active) | – |
| CN(C)c1ccc2c(=O)n3nc(Nc4ccc5c(c4)CCC5)sc3nc2c1 | – | inactive |
| O=c1c2ccccc2nc2sc(Nc3ccccc3)nn12 | 100 µM (active) | – |
